PubChem BioAssay (NCI)
Several values for one entry are separate records, joined by “and”; a condition that tells them apart may be missing. Identical values can stand only once. The panel holds about 83,000 compounds, 20% with a hit somewhere; the sample as a whole holds those more often.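 The test compound was applied at a single concentration to cells in 96-well plates for 48 hours, and percent growth was recorded.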 Activity calls are given as the source filed them. The calls were made as follows: active = growth percent below 10; inactive = the rest.

What was measured:
Experiment in all cases: NCI-60 one-dose screen, 48 h (100 = growth as untreated, 0 = no growth, -100 = all killed)
Settings in all cases: 10 µM unless noted
NCI-H23 lung = tested on: NCI-H23 lung
NCI-H226 lung = tested on: NCI-H226 lung
NCI-H322M lung = tested on: NCI-H322M lung
HOP-62 NSCLC = tested on: HOP-62 NSCLC
HOP-92 NSCLC = tested on: HOP-92 NSCLC
NCI-H522 lung = tested on: NCI-H522 lung
A549/ATCC NSCLC = tested on: A549/ATCC NSCLC
786-0 renal = tested on: 786-0 renal
COLO 205 colon = tested on: COLO 205 colon
DU-145 prostate = tested on: DU-145 prostate
K-562 leukemia = tested on: K-562 leukemia
MALME-3M melanoma = tested on: MALME-3M melanoma
MDA-MB-231 breast = tested on: MDA-MB-231 breast
RXF 393 renal = tested on: RXF 393 renal
SF-268 CNS = tested on: SF-268 CNS
SF-295 CNS = tested on: SF-295 CNS
SF-539 CNS = tested on: SF-539 CNS
UACC-257 melanoma = tested on: UACC-257 melanoma
M14 melanoma = tested on: M14 melanoma
NCI-H460 lung = tested on: NCI-H460 lung

Measured: growth

O=C1CCN(Cc2ccccc2)C(=S)N1
inactive: NCI-H23 lung 117% and 100% | NCI-H226 lung 110% and 105% | NCI-H322M lung 92.1% and 93% | HOP-62 NSCLC 101% and 103% | HOP-92 NSCLC 70.4% and 92.4% | NCI-H522 lung 114% and 95.1% | A549/ATCC NSCLC 107% and 105% | 786-0 renal 108% and 109% | COLO 205 colon 111% and 108% | DU-145 prostate 140% and 107% | K-562 leukemia 87% | MALME-3M melanoma 92.6% and 101% | MDA-MB-231 breast 125% and 98.1% | RXF 393 renal 122% and 121% | SF-268 CNS 111% and 99.5% | SF-295 CNS 118% and 133% | SF-539 CNS 111% and 98.6% | UACC-257 melanoma 114% and 107% | M14 melanoma 103% and 112%

CN(C)c1ccc2nc3ccc(N)cc3[n+](-c3ccccc3)c2c1
inactive: NCI-H23 lung 10.4% and 20.6% | NCI-H226 lung 54.7% and 72.4% | NCI-H322M lung 66.1% and 40.3% | HOP-62 NSCLC 12.6% and 42.7% | NCI-H522 lung 14.1% | 786-0 renal 56.3% and 38.7% | MDA-MB-231 breast 51.6% and 15.7% | RXF 393 renal 65.6% and 73.1% | M14 melanoma 40.8% and 15%
30.3% (inactive) and 7.92% (active): SF-268 CNS
-3.42% (active) and 38.1% (inactive): HOP-92 NSCLC
46.7% (inactive) and 2.32% (active): DU-145 prostate
19.8% (inactive) and -29.8% (active): SF-539 CNS
9.29% (active) and 18.5% (inactive): K-562 leukemia
active: COLO 205 colon -62.8% and -12.6% | MALME-3M melanoma 4.82% and -9.23% | UACC-257 melanoma -12.2% and -21%
29% (inactive) and -39.8% (active): SF-295 CNS
62.1% (inactive) and -27.6% (active): A549/ATCC NSCLC

Nc1ccccc1SC1CC(=O)N(c2cccc3ccccc23)C1=O (stereo unspecified)
inactive: NCI-H23 lung 101% | NCI-H226 lung 83.6% | NCI-H322M lung 97% | HOP-62 NSCLC 90.5% | NCI-H460 lung 99.3% | 786-0 renal 101% | COLO 205 colon 105% | DU-145 prostate 111% | K-562 leukemia 90.2% | MALME-3M melanoma 101% | MDA-MB-231 breast 91.9% | RXF 393 renal 93% | SF-268 CNS 98.1% | SF-295 CNS 94.7% | SF-539 CNS 95.6% | M14 melanoma 105%

O=C(/C=C\c1ccnc2ccccc12)c1ccc([N+](=O)[O-])cc1
inactive: NCI-H23 lung 91.4% and 63% | NCI-H226 lung 85.3% and 68.5% | NCI-H322M lung 112% and 115% | HOP-62 NSCLC 104% and 77.9% | HOP-92 NSCLC 78% and 58% | NCI-H522 lung 36.7% and 67.7% | A549/ATCC NSCLC 91.5% and 78.3% | 786-0 renal 88.8% and 81.4% | COLO 205 colon 118% and 105% | DU-145 prostate 101% and 96% | MALME-3M melanoma 101% and 85.5% | MDA-MB-231 breast 84.1% and 93.2% | RXF 393 renal 107% and 75.7% | SF-268 CNS 105% and 91.6% | SF-295 CNS 82.6% | SF-539 CNS 85.2% | UACC-257 melanoma 90% and 65.8% | M14 melanoma 90.7% and 79.5%
55.1% (inactive) and 8.08% (active): K-562 leukemia

CCOc1ccc2cc(-c3nn(CC4CCN(C)CC4)c4ncnc(N)c34)ccc2c1
46.8% (inactive) and -5.36% (active): RXF 393 renal
98.4% (inactive) and -77.3% (active): M14 melanoma
69.7% (inactive) and -46.1% (active): MALME-3M melanoma
87.5% (inactive) and 2.73% (active): K-562 leukemia
inactive: NCI-H23 lung 74.2% and 63.5% | NCI-H226 lung 83.6% and 67.7% | NCI-H322M lung 92.7% and 87.4% | HOP-62 NSCLC 83.8% and 77.2% | NCI-H460 lung 96.1% and 69.6% | HOP-92 NSCLC 69.1% and 48.8% | NCI-H522 lung 87% and 42.3% | 786-0 renal 80.1% and 55.8% | COLO 205 colon 89.7% and 39.6% | DU-145 prostate 102% and 69.9% | MDA-MB-231 breast 85% and 11.1% | SF-268 CNS 90% and 48.6% | SF-295 CNS 96.9% and 50.4% | SF-539 CNS 84.4% and 16.7%
active: UACC-257 melanoma -67.9%

CC(=O)Oc1cc(C(=O)O)cc(OC(C)=O)c1OC(C)=O
inactive: NCI-H23 lung 103% and 97.3% | NCI-H226 lung 96.4% and 89.6% | NCI-H322M lung 116% and 102% | HOP-62 NSCLC 88.8% and 99% | HOP-92 NSCLC 99.1% and 107% | NCI-H522 lung 100% and 93.4% | A549/ATCC NSCLC 103% and 90.1% | 786-0 renal 111% and 102% | COLO 205 colon 125% and 122% | DU-145 prostate 118% and 113% | K-562 leukemia 108% | MALME-3M melanoma 115% and 96.5% | MDA-MB-231 breast 94% and 97.3% | RXF 393 renal 99.5% and 122% | SF-268 CNS 107% and 102% | SF-295 CNS 107% and 102% | SF-539 CNS 121% and 104% | UACC-257 melanoma 95.3% and 90.7% | M14 melanoma 105% and 99%

Nc1ccc2ccc(N)cc2c1
inactive: NCI-H23 lung 69.7% | NCI-H226 lung 95.7% | NCI-H322M lung 69.1% | HOP-62 NSCLC 86% | NCI-H460 lung 91.7% | HOP-92 NSCLC 101% | A549/ATCC NSCLC 82.5% | 786-0 renal 94.3% | COLO 205 colon 89.6% | DU-145 prostate 96.1% | K-562 leukemia 57.3% | MALME-3M melanoma 33.1% | MDA-MB-231 breast 62.1% | RXF 393 renal 88.1% | SF-268 CNS 84.3% | SF-295 CNS 72.1% | SF-539 CNS 107%

Cc1cccc(/C=C\C(=O)c2ccc(Cl)cc2)c1
inactive: NCI-H23 lung 93.9% and 102% | NCI-H226 lung 112% and 100% | NCI-H322M lung 103% and 92.6% | HOP-62 NSCLC 109% and 113% | HOP-92 NSCLC 82.3% | NCI-H522 lung 94.2% | A549/ATCC NSCLC 88.8% and 85.8% | 786-0 renal 82% and 74.2% | COLO 205 colon 121% and 111% | DU-145 prostate 114% and 96.5% | K-562 leukemia 77% and 20.5% | MALME-3M melanoma 92.5% | MDA-MB-231 breast 97.6% and 116% | RXF 393 renal 112% and 97.8% | SF-268 CNS 102% and 92.5% | SF-295 CNS 161% and 93.9% | SF-539 CNS 101% | UACC-257 melanoma 105% and 109% | M14 melanoma 94.3% and 91.1%

CCN(CC)CCC(CNc1ccnc2cc(Cl)ccc12)c1ccc(OC)cc1 (stereo unspecified)
inactive: NCI-H23 lung 72.4% and 66.1% | NCI-H226 lung 97.2% and 95.5% | NCI-H322M lung 60.4% and 64.8% | HOP-62 NSCLC 83.4% and 77.7% | HOP-92 NSCLC 47.3% and 59.4% | NCI-H522 lung 25.8% and 20.3% | A549/ATCC NSCLC 78.9% and 88.3% | 786-0 renal 62.1% and 73.7% | DU-145 prostate 84.7% and 96.7% | MDA-MB-231 breast 33.1% and 44.1% | RXF 393 renal 33.6% and 38.1% | SF-268 CNS 75.9% and 76.8%
active: K-562 leukemia 6.83% and 1.92% | MALME-3M melanoma -69.1% and -65.7% | SF-539 CNS -80.6% and -66.8% | UACC-257 melanoma -70% and -74.4% | M14 melanoma -60.3% and -78.3%
46.5% (inactive) and 1.95% (active): SF-295 CNS
33.3% (inactive) and -41.5% (active): COLO 205 colon
